In PubChem BioAssay (NCATS) one finds Potency data, which are given here for 16 compounds.

The structures appear in SMILES notation. Results filed as inconclusive are left out. Entries that show only a call come without a potency. Activity calls are given as the source filed them. Calls come from the whole dose curve; as a rule, active = well fitted inhibition curve with a large enough effect; inconclusive = small, poorly fitted or top-dose-only effect; inactive = no such curve, though single readings can be large or run the other way.

In assay [1] the test system is Zika virus NS2B-NS3 protease (unlinked complex). Put plainly: Primary screen GU Rhodamine qHTS for Zika virus inhibitors: Unlinked NS2B-NS3 protease assay (AID 1347159). Note: nearly all actives have a fitted effect of over 60% in size. The following applies: Recombinant ZIKV NS2B-NS3 protease, Rhodamine110 substrate fluorescence; series mostly up to 107 µM. An outline of the steps:
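Buffer 10 mM Tris-HCl pH 8.0, 0.01% Tween 20. Unlinked protease 25 nM; compound preincubation 15 min, RT, protected from light. Substrate Rhod110, 1.5 microM; ~15% conversion in 15 min.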
Background: qHTS replaces the single test concentration by a dilution series.

The test system of assay [2] is Zika virus NS2B-NS3 protease (linked construct). Put plainly: Primary screen NINDS Rhodamine qHTS for Zika virus inhibitors (AID 1347160). Note: nearly all actives have a fitted effect of over 55% in size. Note: potency is the fitted concentration of half-maximal effect. The settings on record: purified NS2B-NS3 protease, Rhodamine110 substrate fluorescence; series mostly up to 33.1 µM. In short, it runs like this:
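Aprotinin served as in-plate control. Conditions: 25 nM linked NS2B-NS3, pH 8.0 Tris buffer, titrated compounds, 15 min preincubation and 15 min reaction with 1.5 microM Rhod110 substrate at room temperature.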

On to `CN1CCCC1Cc1c[nH]c2ccc(CCS(=O)(=O)c3ccccc3)cc12` (stereo unspecified), for which the Potency result in assay [1] and in assay [2] was “inactive” throughout.

As to `COc1ccc(CCc2nc3cc(-c4c(C)noc4C)ccc3n2C[C@H](C)N2CCOCC2)cc1Cl`, the Potency result in assay [1] and in assay [2] was “inactive” throughout.

As for `CC[C@@H]1[C@H]2CCCCN3C(=O)C[C@H]([C@@H]4[C@H]1OC(=O)[C@H]4C)[C@@H]23`, the Potency entry in assay [2] is “inactive”.

As for `C/C(=C\C(=O)C(C)C1CCC2C3=C(CCC21C)C1(C)CCC(=O)C(C)(C)C1(O)CC3)C(C)(C)O` (stereo unspecified), the Potency in assay [2] was 14.1 µM (active).

Turning to `O=C(CCCCC1CCCCC1)N1CCC(c2cnc[nH]2)CC1`, the Potency entry in assay [1] and in assay [2] was “inactive” each time.

As for `Nc1ncnc2c1c(COc1cccc(Cl)c1)nn2C1CCOCC1`, the Potency result in assay [1] and in assay [2] was “inactive” each time.

Take `C=C1CC/C=C(/C(=O)O)CCC2C1CC2(C)C` (stereo unspecified): in assay [2], the Potency entry is “inactive”.

As to `CN1C(=O)N(c2cc(Cl)cc(Cl)c2)C(=O)[C@@]1(C)Cc1ccc(Br)cc1`, the Potency result in assay [1] was “inactive”.

Take `Fc1ccc(-c2c3cccc(C(F)(F)F)c3nn2Cc2ccc(F)cc2Cl)cc1`: the Potency entry in assay [1] and in assay [2] was “inactive” in each case.

Turning to `CC(C)c1c(NC(=O)Nc2ccc(Cl)cc2)c(=O)n(-c2ccccc2)n1C`, the Potency result in assay [1] and in assay [2] was “inactive” in each case.

Consider `C[C@@H]1O[C@@H](O[C@H]2[C@H](O[C@H]3[C@H](O[C@H]4CC[C@@]5(C)C(CC[C@]6(C)C5CC=C5[C@@H]7CC(C)(C)C[C@@H](O)[C@]7(C)CC[C@]56C)[C@@]4(C)CO)O[C@H](C(=O)O)[C@@H](O)[C@@H]3O)O[C@H](C(=O)O)[C@H](O)[C@@H]2O)[C@H](O)[C@H](O)[C@H]1O` (stereo partly specified), for which the Potency entry in assay [1] was “inactive”.

`O=c1[nH]ccc2nc(-c3ccc(CN4CCC(c5nc(-c6ccccn6)n[nH]5)CC4)cc3)c(-c3ccccc3)cc12`: the Potency entry in assay [2] was “inactive”.

In the case of `COc1ccccc1N1CCN(CCCCNC(=O)c2ccc(-c3cscn3)cc2)CC1`, the Potency result in assay [1] and in assay [2] was “inactive” in each case.

As to `NC1=NC2(c3cc(NC(=O)c4ccc(F)cn4)ccc3F)COCC2CS1` (stereo unspecified), the Potency result in assay [1] and in assay [2] was “inactive” each time.

For the compound `C[C@@H]1O[C@@H](O[C@H]2[C@H](Oc3cc(O)c(C(=O)CCc4ccc(O)cc4)c(O)c3)O[C@H](CO)[C@@H](O)[C@@H]2O)[C@H](O)[C@H](O)[C@H]1O`, the Potency result in assay [1] and in assay [2] was “inactive” in each case.

Turning to `Cc1ncc(Cl)cc1NCc1ccc(C(=O)NC(CC2CCCC2)C(=O)NC2CC2)s1` (stereo unspecified), the Potency result in assay [1] and in assay [2] was “inactive” throughout.
